DAX1 inh-1 = inhibits human nuclear receptor DAX1; 340,000 tested, 0.99% active; P51843; AID 504766; HEK293 Gal4-DAX1 luciferase reporter, luminescence; inhibition, % at 6.75 µM;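 active = inhibition above the mean over all tested compounds plus 3 SD, cut at about 4.2% in these data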;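 also: 0% = DAX1-transfected cells with DMSO and 100% = empty-vector control cells with DMSO; inhibition shows as a rise in luminescence from relieved DAX1 repression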
Target sequence (P51843 207-470 limits assumed): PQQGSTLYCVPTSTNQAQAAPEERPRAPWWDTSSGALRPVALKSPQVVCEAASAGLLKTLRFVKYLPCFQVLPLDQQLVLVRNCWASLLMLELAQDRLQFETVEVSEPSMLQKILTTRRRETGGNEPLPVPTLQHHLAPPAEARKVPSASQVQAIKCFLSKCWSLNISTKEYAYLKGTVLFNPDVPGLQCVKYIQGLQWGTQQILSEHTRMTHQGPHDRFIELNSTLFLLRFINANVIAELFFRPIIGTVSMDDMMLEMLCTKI
DAX1 inh-2 = inhibitors of DAX1 repression of SF-1 activated StAR promoter | inhibition, % at 6.8 µM | HEK293T StAR-luciferase reporter, SF-1/DAX-1 repression relief | 370,000 tested, 1.1% active;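 active = inhibition above the mean over all tested compounds plus 3 SD, cut at about 3.6% in these data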;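 also: 0% = DAX-1 cells with DMSO and 100% = cells lacking DAX-1 with DMSO; higher inhibition means more luminescence from relief of DAX-1 repression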
hgDAF-12 ag = hgDAF-12 agonism, primary luciferase screen; AID 687014; activation, % at 6.8 µM; 370,000 tested, 1.8% active; HEK293 GAL4-hgDAF12 UAS-luciferase reporter, agonist luminescence; normalized to butyrate control;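 active = activation above a cutoff set at the mean of all screened compounds plus 3 SD, cut at about 10% in these data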;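 also: 0% = DMSO wells and 100% = sodium butyrate wells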
ssDAF12 agonist = activates DAF-12 receptor from parasite S. stercoralis; HEK293 ssDAF-12/GRIP1 lit1-tk-luc reporter, luminescence; % of 3 µM dafachronic acid response; activation, % at 6.8 µM; 370,000 tested, 1% active; AID 652126;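 active = activation above the mean over all tested compounds plus 3 SD, cut at about 0.9% in these data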;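 also: 0% = DMSO-only wells and 100% = 3 µM delta7-dafachronic acid wells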
SMARCA2 act = increases SMARCA2 function in MMTV reporter cells; activation, % at 9.1 µM; 370,000 tested, 1% active; MG213 cells, MMTV-luciferase reporter, dexamethasone, overnight; in the data active = activation above about 7.8%;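 also: 0% = vehicle wells and 100% = reference activator wells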
hcDAF12 agonist = H. contortus DAF-12 activation, primary screen | HEK293 hcDAF-12 lit1-tk-luc reporter, luminescence; 0% DMSO, 100% Δ7-dafachronic acid | activation, % at 6.8 µM | 370,000 tested, 1.4% active | AID 652067;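 active = activation above the mean of all tested compounds plus 3 SD, cut at about 5.5% in these data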;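 also: 100% = response to 3 µM Δ7-dafachronic acid high control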
* = called active by the depositor; . = no result shown. Compounds with a hit are over-represented: about 4.8% of the library has one in this group of screens.

SMILES	DAX1 inh-1	DAX1 inh-2	hgDAF-12 ag	ssDAF12 agonist	SMARCA2 act	hcDAF12 agonist
COc1cc(C(=O)OC2CC3CCC2(C)C3(C)C)ccc1OC(C)=O (stereo not given)	4.7*	-1	6	0	3	-1
O=C(COC(=O)c1cncc(Br)c1)Nc1ccc(N2CCCCC2)cc1	1	-1	1	1.8*	-1	4
CCOC(=O)Cn1nnnc1C(C(C)C)N(Cc1cccs1)Cc1cc2cc(C)ccc2[nH]c1=O (stereo not given)	4.3*	-1	-1	-2	-1	0
CC(C)(C)c1ccc(-c2nnc(SCC(=O)Nc3cccc4ccccc34)n2Cc2ccco2)cc1	.	0	0	-2	-5	-3
Cc1nn(-c2ccccc2)c(C)c1C(=O)NCCc1ccccc1	2	1	7	0	8.0*	3
COc1ccccc1C(=O)Nc1ccccc1SC(=O)c1ccccc1OC	4.3*	0	-2	0	-2	4
CCCCCCCCN1C(=O)[C@@H](CC(=O)N2CCSCC2)C[C@@]2(C(=O)OC)C1=C[C@H](C(C)C)O[C@@H]2C1CC1	.	0	-1	-1	-1	0
CCN(CC)CCC=C(c1cccs1)c1cccs1	0	0	2	-1	7.9*	0
O=S(=O)(Nc1nc2ccccc2s1)c1cnc(Cl)c(Br)c1	2	1	0	1.0*	-2	5
COc1ccc(C(=O)CSc2ccc(-c3ccccc3)nn2)cc1	4.6*	1	-1	-1	8	-1
Cc1ccc2nc(-c3ccccc3)cc(C(=O)NCC3CCCO3)c2c1 (stereo not given)	.	0	2	-1	5	0
CC(=O)Nc1ccc(NC(=O)CCn2nnc3ccccc32)cc1	-1	0	1	1.3*	-1	4
COCCCN1CC(=O)N2C(c3ccc(C)cc3)c3[nH]c4ccccc4c3C[C@H]2C1=O (stereo not given in full)	-1	-1	-2	0	0	2
CCOc1ccc(C2CC(c3cccc(OC)c3)Nc3nc(N)nn32)cc1 (stereo not given)	4.7*	2	0	-1	-1	-1
CC(=O)NC1CCCCN(C(C)C)C1=O (stereo not given)	.	1	0	-1	-2	2
CC(=NNc1cc(C)c2cc(C)ccc2n1)c1ccccn1	.	-7	-3	-1	-4	-1
COC(=O)C1=C(C)N(CC(C)C)C(=S)NC1c1ccc(-c2ccccc2)cc1 (stereo not given)	.	-1	-1	-1	-2	-1
O=C(c1cccs1)N1CCn2c1nc1ccccc12	2	4.3*	7	-1	5	5
O=C(NNC(=O)c1cc(-c2ccncc2)nc2ccccc12)c1cccc(Cl)c1	-1	1	3	2.6*	3	3
CCN(CC)CC(=O)Nc1cccc2c1C(=O)c1ccccc1C2=O	0	0	2	-2	-2	0
O=C1CCC2(CCC(c3ccccc3)CC2)N1CC[C@@H](O)c1ccccc1 (stereo not given in full)	.	.	3	-2	.	-3
O=S(=O)(Nc1nccs1)c1cnc(Cl)c(Br)c1	1	1	0	-1	-4	5
CC(C)(C)OC(=O)N/N=C/c1cccc([N+](=O)[O-])c1	2	4.4*	11*	0	4	4
O=C(NCCc1ccccc1)c1cnc2n(c1=O)CCS2	2	2	8	1.3*	7	2
Cc1cccc(N/C=C/c2onc(C)c2[N+](=O)[O-])c1	2	2	8	1	5	4
c1ccc(Cn2ccc3ccc(-c4ccc5ccn(Cc6cccc(-c7cccs7)c6)c5c4)cc32)cc1	.	-1	-2	-1	-4	-1
COc1cc(/C=C/C(=O)O)cc(OC)c1OC	0	0	2	-1	-2	0
CSc1nc2ccc(NC(=O)c3cccs3)cc2s1	-1	3	11*	-1	2	3
C[C@@H](CCCCC1(C)OCCO1)CCC(=O)N(c1ccccc1)c1ccccc1	.	-1	-3	-1	-5	-3

Screening results deposited in PubChem by The Scripps Research Institute Molecular Screening Center.
